Test results taken from PubChem BioAssay.
For some assays here: Potency and affinity values are given separately. The source made the active and inactive calls.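 The calls were made as follows, unless noted: active = earlier screen potentiator hit that boosts the TRPC4 ion channel at some dose, with a dose response; inactive = no potentiation, no dose response, or not a prior hit.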

Key:
[1] = system: TRPC4 beta (transient receptor potential cation channel C4), mouse; assay: TRPC4 cation channel opening, retest – cell-based, Fluo4 calcium, HEK293 TRPC4beta/mu-opioid, duplicates, 10 µM, confirmation (AID 2426;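 active = fluorescence ratio normalized to control raised more than 50% in primary screen plus both repeat runs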); settings: Fluo4 calcium fluorescence, at 10 µM; stronger effect = higher value
[2] = system: transient receptor potential cation channel C4 beta (TRPC4), mouse; assay: TRPC4 cation channel opening, second retest – cell-based, second round, Fluo4, HEK293 TRPC4beta/mu-opioid, 1 µM, confirmation (AID 2461;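 active = primary screen active and over 50% activation in each of two duplicate runs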); settings: Fluo4 calcium fluorescence, at 1 µM; stronger effect = higher value
[3] = system: TRPC4 (transient receptor potential cation channel C4 beta), mouse; assay: potentiation of DAMGO EC20 TRPC4 response – cell-based, second round, Fluo-4, HEK293 TRPC4beta/mu-opioid, 1 µM, confirmation (AID 2554;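 active = primary screen hit whose fluorescence ratio, in both repeats, exceeds the weak agonist control mean by 3 SD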); settings: DAMGO EC20, Fluo-4 calcium flux, at 1 µM; stronger effect = higher value
[4] = system: TRPC4 beta (transient receptor potential cation channel C4), mouse; assay: potentiation of DAMGO EC20 TRPC4 response – cell-based, Fluo-4, HEK293 TRPC4beta/mu-opioid, confirmation (AID 2555;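 active = primary screen hit whose calcium fluorescence ratio, in both repeats, exceeds the weak agonist control mean by 3 SD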); settings: DAMGO EC20, Fluo-4 calcium flux, at 10 µM; stronger effect = higher value
[5] = molecular target: Short transient receptor potential channel 4 (Mus musculus) (UniProt Q9QUQ5); assay: blockers of DAMGO-evoked TRPC4 calcium flux – cell-based, Fluo4, HEK293 TRPC4beta/mu-opioid, confirmation (AID 2636;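 active = calcium signal cut by more than 3 SD below the full-agonist control yet still positive, in both repeats and the earlier primary screen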); settings: at 10 µM; stronger effect = higher value
Chain of Short transient receptor potential channel 4 (Mus musculus) (Q9QUQ5 whole entry, looked up): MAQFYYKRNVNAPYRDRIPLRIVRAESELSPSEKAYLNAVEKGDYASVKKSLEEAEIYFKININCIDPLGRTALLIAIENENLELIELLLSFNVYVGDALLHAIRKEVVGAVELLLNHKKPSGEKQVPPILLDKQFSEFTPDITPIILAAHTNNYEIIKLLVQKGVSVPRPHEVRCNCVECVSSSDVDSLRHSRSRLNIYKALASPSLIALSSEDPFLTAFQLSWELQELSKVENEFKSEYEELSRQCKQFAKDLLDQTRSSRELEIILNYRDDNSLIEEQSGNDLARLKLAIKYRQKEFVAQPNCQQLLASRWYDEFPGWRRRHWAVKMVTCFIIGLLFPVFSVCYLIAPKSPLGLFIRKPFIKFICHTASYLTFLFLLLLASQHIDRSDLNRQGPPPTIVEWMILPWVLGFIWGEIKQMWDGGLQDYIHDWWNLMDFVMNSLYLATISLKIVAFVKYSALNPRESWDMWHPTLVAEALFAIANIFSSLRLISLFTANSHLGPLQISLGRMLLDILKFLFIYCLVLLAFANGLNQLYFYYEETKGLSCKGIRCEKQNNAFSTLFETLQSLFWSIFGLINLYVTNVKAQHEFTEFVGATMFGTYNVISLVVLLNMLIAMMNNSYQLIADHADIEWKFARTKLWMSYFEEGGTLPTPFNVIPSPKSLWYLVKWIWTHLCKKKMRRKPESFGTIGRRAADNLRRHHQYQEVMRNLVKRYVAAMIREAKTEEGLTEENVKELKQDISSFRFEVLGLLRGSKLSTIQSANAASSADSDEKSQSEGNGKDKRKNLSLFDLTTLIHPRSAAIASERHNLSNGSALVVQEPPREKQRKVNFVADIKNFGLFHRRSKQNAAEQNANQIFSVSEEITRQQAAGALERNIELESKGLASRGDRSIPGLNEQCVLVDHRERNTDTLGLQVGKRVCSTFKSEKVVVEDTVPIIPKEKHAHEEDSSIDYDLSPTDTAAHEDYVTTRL

[6] = molecular target: Short transient receptor potential channel 4 (Mus musculus) (UniProt Q9QUQ5); assay: blockers of DAMGO-evoked TRPC4 calcium flux – cell-based, second round, Fluo4, HEK293 TRPC4beta/mu-opioid, 1 µM, confirmation (AID 2637;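 active = calcium signal ratio cut to more than 3 SD under the fully stimulated control mean yet still positive, in both repeats and the primary screen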;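 as to inhibition: percent of integrated ratio relative to wells lacking test compound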); settings: at 1 µM; stronger effect = higher value
[7] = molecular target: Short transient receptor potential channel 4 (Mus musculus) (UniProt Q9QUQ5); assay: calcium entry via TRPC4 opening agents – cell-based, HEK293 TRPC4/mu-opioid, Fluo-4 calcium, dose response (AID 434937;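 active = primary screen activator hit with a dose response curve and TRPC4 channel activation at any tested dose; inactive = no activation, no dose response, or not a primary hit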)
[8] = molecular target: Short transient receptor potential channel 4 (Mus musculus) (UniProt Q9QUQ5); assay: potentiation of DAMGO-evoked TRPC4 calcium signal – cell-based, HEK293 TRPC4/mu-opioid, Fluo-4 calcium, EC20 DAMGO, dose response (AID 434941);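 also: calcium entry triggered by an EC20 dose of DAMGO at the co-expressed mu-opioid receptor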
[9] = molecular target: Short transient receptor potential channel 4 (Mus musculus) (UniProt Q9QUQ5); assay: block of DAMGO-driven TRPC4 calcium entry – cell-based, HEK293 TRPC4/mu-opioid, Fluo-4 calcium, dose response (AID 434942;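 active = primary screen inhibitor hit that blocks the TRPC4 channel at some tested dose, yielding a dose curve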)
[10] = molecular target: Short transient receptor potential channel 6 (Mus musculus) (UniProt Q61143); assay: TRPC6 blockade by TRPC4 inhibitor hits – cell-based, HEK293, membrane potential dye, duplicate, selectivity assay for TRPC4 inhibitor project, confirmation (AID 434948;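 active = active in primary screen and both duplicates, each dropping signal beyond three positive-control SD with fluorescence still positive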); settings: HEK293 TRPC6, membrane potential dye fluorescence, at 10 µM, stimulated with maximal-effect acetylcholine; stronger effect = higher value
Chain of Short transient receptor potential channel 6 (Mus musculus) (Q61143 whole entry, looked up): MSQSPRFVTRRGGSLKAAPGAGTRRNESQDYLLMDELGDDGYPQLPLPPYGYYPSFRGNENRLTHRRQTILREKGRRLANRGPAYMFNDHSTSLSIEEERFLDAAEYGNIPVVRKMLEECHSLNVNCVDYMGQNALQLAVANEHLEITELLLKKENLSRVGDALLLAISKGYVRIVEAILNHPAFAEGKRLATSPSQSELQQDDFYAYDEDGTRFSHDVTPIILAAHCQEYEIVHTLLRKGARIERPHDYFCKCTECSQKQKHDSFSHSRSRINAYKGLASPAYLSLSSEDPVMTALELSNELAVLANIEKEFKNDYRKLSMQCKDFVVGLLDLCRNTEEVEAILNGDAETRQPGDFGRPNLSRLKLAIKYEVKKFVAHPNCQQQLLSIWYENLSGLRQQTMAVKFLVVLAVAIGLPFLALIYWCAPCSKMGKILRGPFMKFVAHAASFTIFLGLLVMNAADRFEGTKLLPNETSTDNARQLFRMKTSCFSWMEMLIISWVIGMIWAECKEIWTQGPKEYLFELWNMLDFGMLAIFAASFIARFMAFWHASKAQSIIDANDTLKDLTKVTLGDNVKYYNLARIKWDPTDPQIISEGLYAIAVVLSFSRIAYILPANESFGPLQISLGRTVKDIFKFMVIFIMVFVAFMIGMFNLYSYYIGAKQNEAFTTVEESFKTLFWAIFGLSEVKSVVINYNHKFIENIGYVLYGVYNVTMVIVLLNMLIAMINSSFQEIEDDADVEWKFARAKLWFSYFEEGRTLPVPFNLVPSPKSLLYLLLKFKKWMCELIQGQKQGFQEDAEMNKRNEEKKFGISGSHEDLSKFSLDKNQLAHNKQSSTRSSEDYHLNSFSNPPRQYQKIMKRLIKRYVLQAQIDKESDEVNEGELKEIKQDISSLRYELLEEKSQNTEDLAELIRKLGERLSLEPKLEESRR

[11] = molecular target: Short transient receptor potential channel 6 (Mus musculus) (UniProt Q61143); assay: TRPC6 opening by TRPC4 activator hits – cell-based, HEK293, membrane potential dye, duplicate, selectivity assay for TRPC4 activator project, confirmation (AID 434950;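 active = membrane potential signal rise above negative control mean plus 3 SD in both duplicates, also active in the earlier TRPC4 screen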); settings: HEK293 TRPC6, membrane potential fluorescence, at 10 µM; activation: stronger effect = higher value; outcome: activation
[12] = molecular target: Short transient receptor potential channel 6 (Mus musculus) (UniProt Q61143); assay: positive modulators of mouse TRPC6 channel – HEK293 cells, membrane potential dye, duplicate, selectivity assay for TRPC4 potentiator project, confirmation (AID 434952;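 active = compound raising the membrane signal above positive-control mean plus 3 SD in both repeats, and a primary screen hit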); settings: HEK293 TRPC6, membrane potential dye fluorescence, at 10 µM, maximal acetylcholine added after compound; stronger effect = higher value
[13] = molecular target: Short transient receptor potential channel 4 (Mus musculus) (UniProt Q9QUQ5); assay: calcium flux activators in TRPC4/5HT1a cells, counter-screen for TRPC4 activator project, cell-based, second counter screen, HEK293 TRPC4/5HT1a, Fluo-4 (AID 434977;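 active = calcium signal rise above buffer-control mean plus 5 SD in both duplicates, and also a hit in the primary screen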); settings: Fluo-4 calcium flux, at 10 µM; stronger effect = higher value
[14] = serotonin-gated TRPC4 signal block – cell-based, second counter screen, HEK293 TRPC4/5HT1a, Fluo-4, counter-screen for TRPC4 inhibitor project, confirmation (AID 434978;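 active = primary screen active whose calcium signal fell more than 3 SD beyond the full-serotonin control mean in both duplicate plates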;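 as to outcome: serotonin given first at submaximal then at maximal dose after compound preincubation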); settings: Fluo-4 calcium flux, at 10 µM, serotonin added to trigger calcium flux; stronger effect = higher value
[15] = system: TRPC4 (mouse), co-expressed with 5HT1a in HEK293; assay: enhancement of serotonin-evoked TRPC4 response – cell-based, second counter screen, HEK293 TRPC4/5HT1a, Fluo-4, counter-screen for TRPC4 potentiator project, confirmation (AID 434979;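 active = signal rise over 3 SD above mean of control wells given weak agonist, in both repeats and first screen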); settings: Fluo-4 calcium flux, at 10 µM, serotonin added at its EC20 dose; stronger effect = higher value
[16] = nonspecific calcium rise without TRPC4 – cell-based, HEK293 mu-opioid receptor line, counter-screen for TRPC4 activator project, confirmation (AID 449723;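 active = hit in primary screen, with calcium signal over 5 SD above buffer well mean in both duplicates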;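 also: counter screen cells carry the mu-opioid receptor alone and lack TRPC4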); settings: HEK293 mu-opioid cells, Fluo-4 calcium fluorescence, at 10 µM; stronger effect = higher value
[17] = nonspecific potentiation of DAMGO calcium response – cell-based, HEK293 mu-opioid receptor line, counter-screen for TRPC4 allosteric potentiator project, confirmation (AID 449724;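 active = calcium signal rise more than 3 SD above the low-dose agonist control mean, in both duplicate plates and the primary screen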); settings: HEK293 mu-opioid receptor cells, Fluo-4 calcium flux, at 10 µM, compound added before EC20 DAMGO stimulus; stronger effect = higher value
[18] = nonspecific flux increase, KCNQ1-free cells – parental CHO cells, counter-screen for KCNQ1 potentiator project (AID 493006;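 active = duplicate-averaged activation above buffer control mean plus 5 SD of those controls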;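 as to activation: fluorescence ratio of max minus min over baseline after K+ and Tl+ depolarization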); settings: parental CHO-K1 cells, FluxOR thallium flux, at 10 µM; stronger effect = higher value
[19] = molecular target: Potassium voltage-gated channel subfamily KQT member 1 (Homo sapiens) (UniProt P51787); assay: enhancement of KCNQ1 channel thallium flux – FluxOR thallium flux, CHO cells, duplicates, confirmation (AID 493007;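 active = potentiation averaged over duplicate wells exceeding buffer-only control mean by more than 3 SD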;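 as to outcome: cells depolarized by a potassium plus thallium sulfate stimulus after compound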;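 as to potentiation: 0% = buffer-only wells and 100% = R-L3 activator control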); settings: KCNQ1 cell line, FluxOR thallium flux fluorescence, at 10 µM; stronger effect = higher value, % of reference activator effect, buffer zero
Chain of Potassium voltage-gated channel subfamily KQT member 1 (Homo sapiens) (P51787 whole entry, looked up): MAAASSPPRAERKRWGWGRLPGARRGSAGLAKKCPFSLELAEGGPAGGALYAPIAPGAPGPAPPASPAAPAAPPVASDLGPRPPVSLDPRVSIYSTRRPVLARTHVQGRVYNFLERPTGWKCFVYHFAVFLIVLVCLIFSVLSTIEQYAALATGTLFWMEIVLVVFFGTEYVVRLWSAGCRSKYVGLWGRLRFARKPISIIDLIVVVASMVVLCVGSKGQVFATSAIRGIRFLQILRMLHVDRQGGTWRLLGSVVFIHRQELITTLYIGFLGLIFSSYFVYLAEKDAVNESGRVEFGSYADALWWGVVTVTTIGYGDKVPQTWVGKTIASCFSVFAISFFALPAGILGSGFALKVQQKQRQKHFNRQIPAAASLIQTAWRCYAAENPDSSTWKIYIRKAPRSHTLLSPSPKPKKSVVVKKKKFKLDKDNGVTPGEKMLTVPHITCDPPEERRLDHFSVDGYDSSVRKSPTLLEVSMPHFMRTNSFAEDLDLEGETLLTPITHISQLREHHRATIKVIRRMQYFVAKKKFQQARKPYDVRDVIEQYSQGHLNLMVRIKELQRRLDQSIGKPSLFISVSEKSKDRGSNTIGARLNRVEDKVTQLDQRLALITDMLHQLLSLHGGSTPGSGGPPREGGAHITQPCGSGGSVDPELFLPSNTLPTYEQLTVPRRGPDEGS

[20] = molecular target: Potassium voltage-gated channel subfamily KQT member 2 (Rattus norvegicus) (UniProt O88943); assay: KCNQ2 thallium flux enhancement – KCNQ2-CHO-K1 cells, selectivity assay for KCNQ1 potentiator project (AID 493009;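 active = mean duplicate potentiation above the buffer control mean plus 5 SD of buffer wells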;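 also: assay conditions were tuned for KCNQ1 rather than KCNQ2 modulators; signal is max minus min fluorescence divided by baseline after thallium stimulus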); settings: FluxOR thallium flux fluorescence, at 10 µM; stronger effect = higher value, scaled: buffer 0, activator control 100
Chain of Potassium voltage-gated channel subfamily KQT member 2 (Rattus norvegicus) (O88943 whole entry, looked up): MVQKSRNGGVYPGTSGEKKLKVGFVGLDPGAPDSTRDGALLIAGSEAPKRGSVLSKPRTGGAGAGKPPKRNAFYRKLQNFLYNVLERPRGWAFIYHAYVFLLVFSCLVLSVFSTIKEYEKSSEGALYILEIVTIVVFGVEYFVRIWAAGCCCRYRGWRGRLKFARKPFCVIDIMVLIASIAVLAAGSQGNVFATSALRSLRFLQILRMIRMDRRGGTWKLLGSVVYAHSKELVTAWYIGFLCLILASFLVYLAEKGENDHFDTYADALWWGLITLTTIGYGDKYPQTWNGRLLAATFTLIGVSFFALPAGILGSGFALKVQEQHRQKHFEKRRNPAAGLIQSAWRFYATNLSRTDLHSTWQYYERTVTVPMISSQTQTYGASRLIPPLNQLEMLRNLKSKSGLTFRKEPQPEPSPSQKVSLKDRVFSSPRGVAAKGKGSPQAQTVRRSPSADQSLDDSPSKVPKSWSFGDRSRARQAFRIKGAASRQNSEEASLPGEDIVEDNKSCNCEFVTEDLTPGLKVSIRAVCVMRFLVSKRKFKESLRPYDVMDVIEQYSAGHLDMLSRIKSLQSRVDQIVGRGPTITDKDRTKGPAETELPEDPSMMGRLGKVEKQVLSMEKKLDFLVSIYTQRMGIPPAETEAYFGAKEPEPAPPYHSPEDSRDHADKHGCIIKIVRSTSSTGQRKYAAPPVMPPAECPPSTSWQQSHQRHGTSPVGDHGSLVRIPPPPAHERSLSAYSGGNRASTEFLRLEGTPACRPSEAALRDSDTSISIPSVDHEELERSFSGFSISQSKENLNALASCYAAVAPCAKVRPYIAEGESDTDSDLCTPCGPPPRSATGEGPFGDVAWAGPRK

COc1ccc(NS(=O)(=O)c2ccc3ccccc3c2)c2ncccc12
active: potentiation [19] 49% | potentiation [20] 172%
inactive: outcome [1] | outcome [2] | outcome [3] | outcome [4] | outcome [5] | outcome [6] | outcome [7] | outcome [8] | outcome [9] | outcome [10] | outcome [11] | outcome [12] | outcome [13] | outcome [14] | outcome [15] | outcome [16] | outcome [17] | outcome [18]

CN(CCCNC(=O)CCCOc1cc(=O)n(C)c2ccccc12)Cc1ccccc1
inactive: outcome [1] | outcome [2] | outcome [5] | outcome [6] | outcome [7] | outcome [8] | outcome [9] | outcome [10] | outcome [11] | outcome [12] | outcome [13] | outcome [14] | outcome [16] | outcome [17] | outcome [18] | outcome [19] | outcome [20]
active: potentiation [3] 21% | potentiation [4] 14% | potentiation [15] 20.2%

Cn1c(=O)n(CCCO)c(=O)c2c1nc1n2CCCN1Cc1ccccc1
active: inhibition [5] 86% | inhibition [6] 46% | inhibition [14] 28.4%
inactive: outcome [1] | outcome [2] | outcome [3] | outcome [4] | outcome [7] | outcome [8] | outcome [9] | outcome [10] | outcome [11] | outcome [12] | outcome [13] | outcome [15] | outcome [16] | outcome [17]

Cc1ccc(C)c2[nH]c(=O)c(C(c3nnnn3C3CCCC3)N3CCOCC3)cc12 (stereo not drawn)
inactive: outcome [1] | outcome [2] | outcome [3] | outcome [4] | outcome [5] | outcome [6] | outcome [7] | outcome [8] | outcome [9] | outcome [10] | outcome [11] | outcome [12] | outcome [13] | outcome [14] | outcome [15] | outcome [16] | outcome [17]

CCCCCCCCCC[n+]1cccc2c3ccccc3ccc21
inactive: outcome [1] | outcome [2] | outcome [3] | outcome [4] | outcome [5] | outcome [6] | outcome [7] | outcome [8] | outcome [9] | outcome [10] | outcome [11] | outcome [12] | outcome [13] | outcome [14] | outcome [15] | outcome [16] | outcome [17]
active: activation [18] 245% | potentiation [19] 64% | potentiation [20] 194%

CCOc1ccc(CN2CCCC(CNC(=O)c3ccc(F)cc3)C2)cc1CO (stereo not drawn)
inactive: outcome [1] | outcome [2] | outcome [3] | outcome [4] | outcome [5] | outcome [6] | outcome [7] | outcome [8] | outcome [9] | outcome [10] | outcome [11] | outcome [12] | outcome [13] | outcome [14] | outcome [15] | outcome [16] | outcome [17]

COc1ccc(Cl)c2sc(N(CCN(C)C)C(=O)CCS(=O)(=O)c3ccc(C)cc3)nc12
inactive: outcome [1] | outcome [2] | outcome [4] | outcome [5] | outcome [6] | outcome [7] | outcome [8] | outcome [9] | outcome [10] | outcome [11] | outcome [12] | outcome [13] | outcome [14] | outcome [15] | outcome [16] | outcome [17]
active: potentiation [3] 12%
